In PubChem BioAssay (NCI):
Compounds without any hit were thinned out: in the full panel of roughly 79,000, 15% have a hit. Calls of active or inactive are those of the source. Cut-off read from the data, not from the text of the source: active = growth inhibition above about 70%; inactive = the rest.

What was measured:
[1] = NCI Yeast Anticancer Drug Screen. Data for the rad52 strain (AID 147);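 note: 0% = growth of vehicle-treated control cultures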; conditions: S. cerevisiae rad52 mutant growth inhibition, stronger effect = higher value
Procedure, shortened: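 Yeast strain carrying a DNA damage repair alteration was exposed to test compounds. Growth inhibition was measured relative to vehicle-treated controls.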

[2] = NCI Yeast Anticancer Drug Screen. Data for the wt1 strain (AID 149);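 note: 0% = growth of vehicle-treated wt1 cultures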; conditions: S. cerevisiae wt1 strain (SPY 50644) growth inhibition, stronger effect = higher value
Procedure, shortened: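 Measured: growth of wt1 yeast under compound versus vehicle treatment, reported as inhibition.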

[3] = NCI Yeast Anticancer Drug Screen. Data for the rad50EPP+ strain (AID 151);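 note: 0% = growth of vehicle-treated control cultures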; conditions: S. cerevisiae rad50 mutant strain, stronger effect = higher value
Procedure, shortened: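 Yeast strain carrying rad50 alteration (rad50EPP+) exposed to compounds; growth inhibition measured relative to vehicle-treated controls.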

[4] = NCI Yeast Anticancer Drug Screen. Data for the mgt1 strain (AID 153); conditions: S. cerevisiae mgt1 mutant growth inhibition, stronger effect = higher value
Procedure, shortened: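 Yeast mgt1 strain (DNA repair/cell-cycle alteration panel) exposed to compounds; growth inhibition measured relative to vehicle-treated controls.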

[5] = NCI Yeast Anticancer Drug Screen. Data for the rad50 strain (AID 155);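 note: 0% = growth of vehicle-only cultures of the same strain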; conditions: S. cerevisiae rad50 strain growth inhibition, stronger effect = higher value
Procedure, shortened: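 Growth of the mutant yeast was measured after compound exposure and referenced to vehicle-treated cultures.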

[6] = NCI Yeast Anticancer Drug Screen. Data for the mec2-1 strain (AID 157); conditions: S. cerevisiae mec2-1 strain, stronger effect = higher value
Procedure, shortened: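 mec2-1 yeast strain, carrying an alteration in DNA damage repair or cell cycle control, was exposed to compounds; growth inhibition was measured relative to vehicle-treated controls.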

[7] = NCI Yeast Anticancer Drug Screen. Data for the rad14 strain (AID 159);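 note: 0% = growth of vehicle-treated control cultures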; conditions: S. cerevisiae rad14 strain growth inhibition, stronger effect = higher value
Procedure, shortened: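 Here, inhibition of yeast growth was measured after compound exposure, using a strain with a genetic defect in DNA damage repair and vehicle-treated cultures as the reference.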

[8] = NCI Yeast Anticancer Drug Screen. Data for the sgs1 mgt1 strain (AID 161);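 note: 0% = growth of cultures given vehicle only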; conditions: S. cerevisiae sgs1 mgt1 strain, stronger effect = higher value
Procedure, shortened: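 Compounds are added to genetically altered yeast, and growth is compared with cultures given vehicle alone to give percent inhibition.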

[9] = NCI Yeast Anticancer Drug Screen. Data for the CLN2oe strain (AID 163);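 note: 0% = growth of vehicle-only control cultures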; conditions: S. cerevisiae CLN2oe strain, stronger effect = higher value
Procedure, shortened: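 Yeast cells carrying a defined cell-cycle control alteration were exposed to test compounds. Growth inhibition was scored against vehicle-treated control cultures.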

[10] = NCI Yeast Anticancer Drug Screen. Data for the cln2 rad14 strain (AID 165);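 note: 0% = growth equal to vehicle treated cultures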; conditions: S. cerevisiae cln2 rad14 strain, stronger effect = higher value
Procedure, shortened: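 Yeast carrying cln2 and rad14 alterations (cell cycle control and DNA damage repair) were exposed to compounds. Growth inhibition was measured against vehicle-treated controls.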

[11] = NCI Yeast Anticancer Drug Screen. Data for the bub3 strain (AID 167); conditions: S. cerevisiae bub3 mutant strain, stronger effect = higher value
Procedure, shortened: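 Whole-cell yeast assay. The mutant strain was incubated with compounds, and growth inhibition was determined by comparison with vehicle-treated cells.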

[12] = NCI Yeast Anticancer Drug Screen. Data for the wt2 strain (AID 169);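 note: 0% = growth of vehicle-treated yeast cultures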; conditions: S. cerevisiae wt2 strain growth inhibition, stronger effect = higher value
Procedure, shortened: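 Yeast cells were exposed to test compounds, and growth inhibition was measured relative to vehicle-treated controls.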

[13] = NCI Yeast Anticancer Drug Screen. Data for the mlh1 strain (AID 171);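 note: 0% = growth of vehicle-treated control cultures of the same strain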; conditions: S. cerevisiae mlh1 strain growth inhibition, stronger effect = higher value
Procedure, shortened: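 Yeast carrying a defined genetic alteration in DNA damage repair or cell cycle control were exposed to test compounds. Growth inhibition was measured relative to vehicle-treated controls.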

[14] = NCI Yeast Anticancer Drug Screen. Data for the sgs1 strain (AID 173);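 note: 0% = growth of vehicle-only control cultures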; conditions: S. cerevisiae sgs1 mutant, stronger effect = higher value
Procedure, shortened: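 Yeast mutant strains carrying defined defects in DNA damage repair or cell cycle control were exposed to test compounds. Growth inhibition was scored against vehicle-treated controls.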

[15] = NCI Yeast Anticancer Drug Screen. Data for the mlh1 rad18 strain (AID 175); conditions: S. cerevisiae mlh1 rad18 strain growth inhibition, stronger effect = higher value
Procedure, shortened: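 Growth inhibition of the yeast strain was measured after compound exposure and expressed relative to vehicle-treated controls. The strain carries defined defects in DNA damage repair.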

[16] = NCI Yeast Anticancer Drug Screen. Data for the rad18 strain (AID 177); conditions: S. cerevisiae rad18 mutant growth inhibition, stronger effect = higher value
Procedure, shortened: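 Yeast carrying a defined DNA damage repair alteration were exposed to compounds. Growth inhibition was expressed relative to vehicle-treated controls.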

[17] = at 5.0 µM (retest, dose inferred, filed as 0.5)
[18] = at 50.0 µM (retest, dose inferred, filed as 5.0)

Measured: growth inhibition

CC(=O)O/N=C1C=C/C(=C(/C#N)c2ccccc2)C=C/1C
inactive: [1]; at 1.2 µM 6% | [1]; at 3.7 µM 15% | [1]; at 11.0 µM 63% | [2]; at 1.2 µM 3% | [2]; at 3.7 µM 5% | [2]; at 11.0 µM 24% | [3]; at 1.2 µM 43% | [4]; at 1.2 µM 2% | [4]; at 3.7 µM 6% | [5]; at 1.2 µM 5% | [5]; at 3.7 µM 10% | [5]; [17] 41% | [5]; at 11.0 µM 37% | [6]; at 1.2 µM -1% | [6]; at 3.7 µM 4% | [6]; [17] 16% | [6]; at 11.0 µM 19% | [7]; at 1.2 µM 1% | [7]; at 3.7 µM 7% | [7]; at 11.0 µM 25% | [9]; at 1.2 µM -6% | [9]; at 3.7 µM 0% | [9]; at 11.0 µM 16% | [10]; [17] 4% | [11]; at 1.2 µM -8% | [11]; at 3.7 µM -11% | [11]; [17] 0% | [11]; at 11.0 µM 4% | [12]; at 1.2 µM 2% | [12]; at 3.7 µM 7% | [12]; at 11.0 µM 65% | [13]; at 1.2 µM 3% | [13]; at 3.7 µM 8% | [13]; at 11.0 µM 53% | [14]; at 1.2 µM 21% | [14]; at 3.7 µM 54% | [15]; [17] 49% | [16]; at 1.2 µM 12% | [16]; at 3.7 µM 26% | [16]; at 11.0 µM 56%
active: [1]; at 33.0 µM 99% | [1]; at 100.0 µM 96% | [2]; at 33.0 µM 99% | [2]; at 100.0 µM 97% | [3]; at 3.7 µM 81% | [3]; at 11.0 µM 95% | [3]; at 33.0 µM 97% | [3]; at 100.0 µM 94% | [4]; at 11.0 µM 75% | [4]; at 33.0 µM 99% | [4]; at 100.0 µM 96% | [5]; at 33.0 µM 98% | [5]; [18] 98% | [5]; at 50.0 µM 99.5% | [5]; at 100.0 µM 94% | [6]; at 33.0 µM 99% | [6]; [18] 98% | [6]; at 50.0 µM 99.5% | [6]; at 100.0 µM 96% | [7]; at 33.0 µM 99% | [7]; at 100.0 µM 96% | [8]; [17] 77% | [8]; [18] 99% | [8]; at 50.0 µM 99.2% | [9]; at 33.0 µM 99% | [9]; at 100.0 µM 96% | [10]; [18] 98% | [10]; at 50.0 µM 99% | [11]; at 33.0 µM 99% | [11]; [18] 99% | [11]; at 50.0 µM 99.5% | [11]; at 100.0 µM 91% | [12]; at 33.0 µM 99% | [12]; at 100.0 µM 96% | [13]; at 33.0 µM 99% | [13]; at 100.0 µM 95% | [14]; at 11.0 µM 94% | [14]; at 33.0 µM 99% | [14]; at 100.0 µM 95% | [15]; [18] 98% | [15]; at 50.0 µM 98.8% | [16]; at 33.0 µM 99% | [16]; at 100.0 µM 95%

Cc1c2cc[n+](CCO)cc2c(C)c2c1[nH]c1ccc(O)cc12
inactive: [1]; at 1.2 µM 25% | [1]; at 3.7 µM 53% | [2]; at 1.2 µM 8% | [2]; at 3.7 µM 12% | [2]; at 11.0 µM 1% | [2]; at 33.0 µM 11% | [2]; at 100.0 µM 13% | [3]; at 1.2 µM 25% | [3]; at 3.7 µM 57% | [3]; at 11.0 µM 59% | [3]; at 33.0 µM 68% | [4]; at 1.2 µM 22% | [4]; at 3.7 µM 26% | [4]; at 11.0 µM 28% | [4]; at 33.0 µM 35% | [4]; at 100.0 µM 45% | [5]; at 1.2 µM 35% | [5]; at 3.7 µM 68% | [5]; [17] 47% | [6]; at 1.2 µM 22% | [6]; at 3.7 µM 28% | [6]; [17] 15% | [6]; at 11.0 µM 30% | [6]; at 33.0 µM 48% | [6]; [18] 36% | [6]; at 50.0 µM 36.7% | [6]; at 100.0 µM 52% | [7]; at 1.2 µM 4% | [7]; at 3.7 µM 9% | [7]; at 11.0 µM 3% | [7]; at 33.0 µM 19% | [7]; at 100.0 µM 29% | [8]; [17] 12% | [8]; [18] 35% | [8]; at 50.0 µM -1.6% | [9]; at 1.2 µM -11% | [9]; at 3.7 µM -32% | [9]; at 11.0 µM -17% | [9]; at 33.0 µM -9% | [9]; at 100.0 µM 3% | [10]; [17] 13% | [10]; [18] 15% | [10]; at 50.0 µM 7.55% | [11]; at 1.2 µM 6% | [11]; at 3.7 µM 9% | [11]; [17] 7% | [11]; at 11.0 µM 10% | [11]; at 33.0 µM 24% | [11]; [18] 33% | [11]; at 50.0 µM 1.35% | [11]; at 100.0 µM 28% | [12]; at 1.2 µM -8% | [12]; at 3.7 µM -6% | [12]; at 11.0 µM -4% | [12]; at 33.0 µM -9% | [12]; at 100.0 µM -10% | [13]; at 1.2 µM 25% | [13]; at 3.7 µM 32% | [13]; at 11.0 µM 41% | [13]; at 33.0 µM 42% | [13]; at 100.0 µM 47% | [14]; at 1.2 µM 18% | [14]; at 3.7 µM 19% | [14]; at 11.0 µM 17% | [14]; at 33.0 µM 25% | [14]; at 100.0 µM 42% | [15]; [17] 13% | [15]; [18] 36%
active: [1]; at 11.0 µM 80% | [1]; at 33.0 µM 91% | [1]; at 100.0 µM 91% | [3]; at 100.0 µM 83% | [5]; at 11.0 µM 89% | [5]; at 33.0 µM 94% | [5]; [18] 93% | [5]; at 50.0 µM 80.5% | [5]; at 100.0 µM 95% | [15]; at 50.0 µM 72.6%

CCC(/C=C/c1ccccc1)=N\Nc1ccc(Cl)c(Cl)c1
inactive: [1]; at 1.2 µM 7% | [1]; at 3.7 µM 11% | [1]; at 11.0 µM 17% | [2]; at 1.2 µM 0% | [2]; at 3.7 µM -3% | [2]; at 11.0 µM -4% | [2]; at 33.0 µM 24% | [3]; at 1.2 µM 9% | [3]; at 3.7 µM 20% | [3]; at 11.0 µM 28% | [3]; at 33.0 µM 29% | [3]; at 100.0 µM 29% | [4]; at 1.2 µM -3% | [4]; at 3.7 µM 4% | [4]; at 11.0 µM -4% | [4]; at 33.0 µM -3% | [5]; at 1.2 µM 26% | [5]; at 3.7 µM 36% | [5]; [17] 7% | [5]; at 11.0 µM 22% | [6]; at 1.2 µM -2% | [6]; at 3.7 µM -1% | [6]; [17] -1% | [6]; at 11.0 µM -5% | [6]; at 33.0 µM 22% | [7]; at 1.2 µM 2% | [7]; at 3.7 µM 0% | [7]; at 11.0 µM -6% | [7]; at 33.0 µM 10% | [8]; [17] 3% | [9]; at 1.2 µM -2% | [9]; at 3.7 µM -8% | [9]; at 11.0 µM -9% | [9]; at 33.0 µM 36% | [10]; [17] 1% | [11]; at 1.2 µM -2% | [11]; at 3.7 µM 2% | [11]; [17] 2% | [11]; at 11.0 µM 14%
active: [1]; at 33.0 µM 87% | [1]; at 100.0 µM 92% | [2]; at 100.0 µM 93% | [4]; at 100.0 µM 95% | [5]; at 33.0 µM 89% | [5]; [18] 89% | [5]; at 50.0 µM 95.5% | [5]; at 100.0 µM 91% | [6]; [18] 81% | [6]; at 50.0 µM 72.5% | [6]; at 100.0 µM 92% | [7]; at 100.0 µM 94% | [8]; [18] 74% | [8]; at 50.0 µM 82.5% | [9]; at 100.0 µM 89% | [10]; [18] 71% | [10]; at 50.0 µM 85.7% | [11]; at 33.0 µM 85% | [11]; [18] 93% | [11]; at 50.0 µM 94.3% | [11]; at 100.0 µM 91%
